# Read-outs that look alike come from different tables or passages of the source.
# Assays:
# Set-up in all cases: species or system human, MV4-11 + K-562 + COLO205 + SK-N-BE2 + OVCAR-8
# CSNK1A1 = settings: read-out: apparent Kd, compound concentrations: 100 nM and 1000 nM (sheet 'Samples'), n = 1
# MYLK3 = settings: read-out: apparent Kd; compound concentrations: 100 nM and 1000 nM (sheet 'Samples'), CATDS: 0.254967092830167; n = 1
# PKN2 = settings: read-out: apparent Kd; compound concentrations: 100 nM and 1000 nM (sheet 'Samples'), CATDS: 0.232185519076441; n = 1
# TP53RK = settings: read-out: apparent Kd; compound concentrations: 100 nM and 1000 nM (sheet 'Samples'), CATDS: 0.27535936863047; n = 1
# CSNK1D = settings: read-out: apparent Kd, compound concentrations: 100 nM and 1000 nM (sheet 'Samples'), n = 1
# CSNK1E = settings: read-out: apparent Kd, compound concentrations: 100 nM and 1000 nM (sheet 'Samples'), n = 1
# MAPK11 = settings: read-out: apparent Kd, compound concentrations: 100 nM and 1000 nM (sheet 'Samples'), n = 1
# MAPK14 = settings: read-out: apparent Kd, compound concentrations: 100 nM and 1000 nM (sheet 'Samples'), n = 1
# MAPKAPK2 = settings: read-out: apparent Kd, compound concentrations: 100 nM and 1000 nM (sheet 'Samples'), n = 1
# RIPK2 = settings: read-out: apparent Kd; compound concentrations: 100 nM and 1000 nM (sheet 'Samples'), CATDS: 0.10111059470888201; n = 1
# CLK1 = settings: read-out: apparent Kd, n = 1
# CLK4 = settings: read-out: apparent Kd, n = 1
# GSK3A = settings: read-out: apparent Kd; compound concentrations:100 nM and 1000 nM (sheet 'Samples'); n = 1
# GSK3B = settings: read-out: apparent Kd; compound concentrations:100 nM and 1000 nM (sheet 'Samples'); n = 1
# GAK = settings: read-out: apparent Kd; compound concentrations: 100 nM and 1000 nM (sheet 'Samples'), CATDS: 0.13551111713290001; n = 1
# MAPK8 = settings: read-out: apparent Kd; compound concentrations: 100 nM and 1000 nM (sheet 'Samples'), CATDS: 0.168882234188796; n = 1
# MAPK9 = settings: read-out: apparent Kd, compound concentrations: 100 nM and 1000 nM (sheet 'Samples'), n = 1
# TTK = settings: read-out: apparent Kd; compound concentrations: 100 nM and 1000 nM (sheet 'Samples'), CATDS: 0.53372982121950996; n = 1
# DJA1 = system: T1, DJA1; settings: read-out: apparent Kd; compound concentrations: 100 nM and 1000 nM (sheet 'Samples'), CATDS: 7.1447025322651805E-2; n = 1
# T1 construct: gene DNAJA1
# MAPK10 = settings: read-out: apparent Kd, compound concentrations: 100 nM and 1000 nM (sheet 'Samples'), n = 1
# NQO2 = settings: read-out: apparent Kd, compound concentrations: 100 nM and 1000 nM (sheet 'Samples'), n = 1
# COX5A = settings: read-out: apparent Kd; compound concentrations: 100 nM and 1000 nM (sheet 'Samples'), CATDS: 0.15625736744525701; n = 1
# DDR1 = settings: read-out: apparent Kd; compound concentrations: 100 nM and 1000 nM (sheet 'Samples'), CATDS: 0.25244983438360302; n = 1
# DDR2 = settings: read-out: apparent Kd; compound concentrations: 100 nM and 1000 nM (sheet 'Samples'), CATDS: 0.115124869581512; n = 1
# FLT3 = settings: read-out: apparent Kd; compound concentrations: 100 nM and 1000 nM (sheet 'Samples'), CATDS: 0.12065000979252; n = 1
# NNT = settings: read-out: apparent Kd; compound concentrations: 100 nM and 1000 nM (sheet 'Samples'), CATDS: 0.115819369976432; n = 1
# PDXK = settings: read-out: apparent Kd; compound concentrations: 100 nM and 1000 nM (sheet 'Samples'), CATDS: 0.115099137531036; n = 1
# RET = settings: read-out: apparent Kd; compound concentrations: 100 nM and 1000 nM (sheet 'Samples'), CATDS: 0.12937404694589899; n = 1
# ZAK = settings: read-out: apparent Kd; compound concentrations: 100 nM and 1000 nM (sheet 'Samples'), CATDS: 8.61130704510496E-2; n = 1
# PIK3CD = settings: read-out: apparent Kd; compound concentrations: 100 nM and 1000 nM (sheet 'Samples'), CATDS: 0.41134743817449698; n = 1
# [1] = compound concentrations:100 nM and 1000 nM (sheet 'Samples')
smiles,measurement,setting,value
Cc1ccc(-c2cc3c(NC(=O)C4CC4)ncnc3o2)cc1 [GW819230X],potency estimated from few doses,CSNK1A1; CATDS: 0.241580521879566,2130 nM
same,potency estimated from few doses,MYLK3,1910 nM
same,potency estimated from few doses,PKN2,2320 nM
same,potency estimated from few doses,TP53RK,1650 nM
CC1(C)CC(n2cnc(-c3ccc(F)cc3)c2-c2ccnc(N)n2)CC(C)(C)N1 [SB-221466],potency estimated from few doses,CSNK1A1; CATDS: 9.6046167396209803E-2,694 nM
same,potency estimated from few doses,CSNK1D; CATDS: 0.25228114630202902,37.6 nM
same,potency estimated from few doses,CSNK1E; CATDS: 0.19281480161649001,65.4 nM
same,potency estimated from few doses,MAPK11; CATDS: 9.0675457178051394E-2,958 nM
same,potency estimated from few doses,MAPK14; CATDS: 0.38213111916194098,18.8 nM
same,potency estimated from few doses,MAPKAPK2; CATDS: 0.16941172485113901,89.6 nM
same,potency estimated from few doses,RIPK2,537 nM
COc1ccc(CSc2nnc(-c3ccc4ncsc4c3)o2)cc1C(F)(F)F [TPKI-91],potency estimated from few doses,CLK1; [1],549 nM
same,potency estimated from few doses,CLK4; [1],599 nM
same,potency estimated from few doses,GSK3A,131 nM
same,potency estimated from few doses,GSK3B,72.5 nM
CNc1nc(Nc2ccc(C(=O)N3CCOCC3)cc2OC)nc2[nH]cc(Cl)c12 [JH-II-127],potency estimated from few doses,"CLK1; compound concentrations: 100 nM and 1000 nM (sheet 'Samples'), CATDS: 0.13184639507044499",1090 nM
same,potency estimated from few doses,"CLK4; compound concentrations: 100 nM and 1000 nM (sheet 'Samples'), CATDS: 0.153440234991533",722 nM
same,potency estimated from few doses,GAK,1000 nM
same,potency estimated from few doses,MAPK8,575 nM
same,potency estimated from few doses,MAPK9; CATDS: 0.14872410543912701,781 nM
same,potency estimated from few doses,TTK,76.1 nM
CCOc1nccc(-c2c(-c3ccc(F)cc3)ncn2C2CCNCC2)n1 [SB-249175],potency estimated from few doses,CSNK1A1; CATDS: 0.102503652768427,294 nM
same,potency estimated from few doses,CSNK1D; CATDS: 0.31219473795395603,16.6 nM
same,potency estimated from few doses,CSNK1E; CATDS: 0.18119769412776501,46.9 nM
same,potency estimated from few doses,DJA1,1630 nM
same,potency estimated from few doses,MAPK10; CATDS: 7.1245555578464306E-2,1660 nM
same,potency estimated from few doses,MAPK11; CATDS: 7.9204394656965396E-2,935 nM
same,potency estimated from few doses,MAPK14; CATDS: 0.21634918417803001,31.9 nM
same,potency estimated from few doses,MAPKAPK2; CATDS: 0.24140517483875701,25.8 nM
same,potency estimated from few doses,NQO2; CATDS: 7.6337001924779102E-2,1130 nM
COC(=O)Nc1nc2cc(Oc3ccc(NC(=O)Nc4cccc(Br)c4)cc3)ccc2[nH]1.Cl [GW694234A],potency estimated from few doses,COX5A,463 nM
same,potency estimated from few doses,DDR1,217 nM
same,potency estimated from few doses,DDR2,865 nM
same,potency estimated from few doses,FLT3,777 nM
same,potency estimated from few doses,NNT,853 nM
same,potency estimated from few doses,PDXK,865 nM
same,potency estimated from few doses,RET,668 nM
same,potency estimated from few doses,ZAK,2040 nM
CCCCc1nn2ncccc2c1-c1ccnc(NC2CC2)n1 [GW684374X],potency estimated from few doses,CSNK1D; CATDS: 0.183460166751924,702 nM
same,potency estimated from few doses,CSNK1E; CATDS: 0.13214440190412699,1590 nM
same,potency estimated from few doses,MAPK10; CATDS: 0.138963906660688,1370 nM
same,potency estimated from few doses,MAPK9; CATDS: 0.12372123914536701,1960 nM
same,potency estimated from few doses,NQO2; CATDS: 0.189684513322773,655 nM
same,potency estimated from few doses,PIK3CD,178 nM
